Only a selection was taken, and hits are over-represented in it overall.
Eya2 phos inh = qHTS Assay for Inhibitors of the Phosphatase Activity of Eya2 | Protein phosphatase EYA2 (Homo sapiens), O00167 | recombinant Eya2, OMFP fluorescence dephosphorylation (OMFP is methylfluorescein phosphate) | Potency, µM (top dose mostly 76.9 µM), for the others: at the top dose activity, negative = inhibition, actives largely listed as inhibitors | 330,000 compounds, 0.006% hits; note: % is set by controls: 0 for no effect and ±100 for the full control effect
Target sequence (O00167 whole entry, looked up): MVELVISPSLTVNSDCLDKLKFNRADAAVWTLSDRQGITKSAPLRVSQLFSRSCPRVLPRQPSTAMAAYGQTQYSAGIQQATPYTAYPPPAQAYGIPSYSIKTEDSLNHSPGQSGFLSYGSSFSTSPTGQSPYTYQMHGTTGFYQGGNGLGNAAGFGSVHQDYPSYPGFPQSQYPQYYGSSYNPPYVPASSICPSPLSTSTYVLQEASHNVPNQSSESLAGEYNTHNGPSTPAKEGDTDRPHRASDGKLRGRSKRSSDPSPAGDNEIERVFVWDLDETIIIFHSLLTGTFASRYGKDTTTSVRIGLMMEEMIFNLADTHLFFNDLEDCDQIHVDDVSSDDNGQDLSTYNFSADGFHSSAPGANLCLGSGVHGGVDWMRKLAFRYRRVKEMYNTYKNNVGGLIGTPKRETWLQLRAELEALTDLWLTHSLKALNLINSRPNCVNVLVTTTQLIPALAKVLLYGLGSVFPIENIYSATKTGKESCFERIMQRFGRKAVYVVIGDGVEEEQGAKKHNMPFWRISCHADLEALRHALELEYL
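Eya2 protein (added as 0.2 uM solution) was preincubated with compound for 10 min at ambient temperature in 50 mM HEPES pH 7.5, 50 mM NaCl, 5 uM MgCl2, 0.05% BSA, 1 mM DTT. OMFP (added at 50 uM) then reacted 10 min; fluorescence read at 485/525 nm.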
USP2a inh = qHTS Assay for Inhibitors of Ubiquitin-specific Protease USP2a Using CHOP2 as the Reporter. USP2 core, Ub-CHOP2 coupled fluorogenic reporter, 485/531. Ubiquitin carboxyl-terminal hydrolase 2 (Homo sapiens), O75604. Potency, µM (doses to about 38.3 µM), for inactives: at the top dose activity change, negative = inhibition, most hits filed as inhibitors. 330,000 compounds, 0.01% hits. AID 463254, 2010;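 note: plate controls were DMSO wells for no effect and full inhibition by NEM control for full effect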
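USP2 core (10nM final) preincubated 30min RT with compound in 20mM Tris-HCl pH 8.0, 2mM CaCl2, 2mM beta-mercaptoethanol, 0.05% CHAPS; 25nM Ub-CHOP2 plus 25nM reporter substrate added, fluorescence (Ex485/Em531) read after 60min.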
Mm-Cpn inhibitor = Inhibitors of TCP-1 ring complex (TRiC) of Methanococcus maripaludis (MmCpn): qHTS; Chaperonin Mm-Cpn (Methanococcus maripaludis); 330,000 compounds, 0.031% hits; Potency, µM (titrated, usually from 76.9 µM), inactives show top-dose activity, negative = inhibition, actives largely listed as inhibitors; purified Mm-Cpn ATPase, ADP Transcreener TR-FRET; note: % is set by controls: 0 for no effect and ±100 for the full control effect; nearly all actives have a fitted effect of over 80% in size
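Compound-treated chaperonin, 25 nM final, turns over 10 uM ATP at 37°C for 30 min following a 10 min preincubation; ADP generated competes with ADP-d2 for Eu-cryptate antibody, lowering FRET.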
p53 reactivation = qHTS assay for re-activators of p53 using a Luc reporter. AID 504706, 2011. Potency, µM (doses to about 92.2 µM), without a hit: top-dose activity change, positive = activation, actives largely listed as activators. 320,000 compounds, 0.063% hits. H1299 p53-A138V BP100-luciferase reporter, luminescence, 24 h; note: % of control where 0% means no effect; nearly all actives have a fitted effect of over 45% in size
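p53-null H1299 cells stably carrying temperature-sensitive p53-A138V and a BP100-luciferase reporter were pinned with compounds (4-point, 1:5 series) and held 24 hrs at 37 deg C. Luminescence was read 10 min after detection reagent.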
a7 integrin act = qHTS for Activators of Integrin-Mediated Alleviation for Muscular Dystrophy. alpha7betagal myoblasts, beta-gal FDG fluorescence, 48 h. Potency, µM (doses to about 38.3 µM), for the others: at the top dose activation, most hits filed as activators. 350,000 compounds, 0.064% hits. AID 624291, 2012;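 note: 100% = response of the positive control SU9516; nearly all actives have a fitted effect of over 60% in size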
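Alpha7betagal+/- myoblasts (passage 13) were plated 16-24 hr, then exposed to compounds (1:260 dilution of DMSO stock) for 48 hours at 37C. After MPER lysis, β-galactosidase reporter activity was read as FDG fluorescence (ex 480/em 540) after 30 minutes.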
ClpP mod = qHTS Assay for Activators of ClpP | 340,000 compounds, 1.9% hits | purified B. subtilis ClpP, FRET peptide cleavage, 20 min | ATP-dependent Clp protease proteolytic subunit (Bacillus subtilis (strain 168)), P80244 | AID 651965, 2013 | Potency, µM (series often up to 57.5 µM), without a hit: at the top dose activity change, negative = active; active = well fitted falling curve with a large enough effect; inconclusive = small, poorly fitted or top-dose-only effect; inactive = no such curve, though single readings can be large or run the other way; note: the source files actives as falling curves though it sought activators and does not explain the sign; nearly all actives have a fitted effect of over 65% in size
Target sequence (P80244 whole entry, looked up): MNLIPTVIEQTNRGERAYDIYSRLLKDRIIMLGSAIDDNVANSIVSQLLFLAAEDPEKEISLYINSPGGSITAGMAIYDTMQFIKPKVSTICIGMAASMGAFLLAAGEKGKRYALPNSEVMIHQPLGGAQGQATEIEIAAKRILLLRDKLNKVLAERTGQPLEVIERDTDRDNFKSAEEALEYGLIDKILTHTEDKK
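ClpP 10 microg/mL final, pH 8 Tris/KCl buffer with BSA, glycerol, Tween-20; compound pinned in; FRET-FV substrate; RT 20 min; Ex320/Em430; ΔFRET vs ADEP 5.8 microM, DMSO, no enzyme.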
* marks the source's active call; other numbers are inactive results; ? = inconclusive; . = no result shown; [ ] = another dose, or the depositor's remark. Unless noted, calls come from the whole dose curve; as a rule, active = well fitted curve in the direction sought with a large enough effect; inconclusive = small, poorly fitted or top-dose-only effect, or another doubt; inactive = no such curve, though single readings can be large; an effect the other way counts as inactive or inconclusive. Potency is the fitted concentration of half-maximal effect.

SMILES	Eya2 phos inh	USP2a inh	Mm-Cpn inhibitor	p53 reactivation	a7 integrin act	ClpP mod
Cc1ccc(-c2cc(C(=O)Nc3cccnc3)c3ccccc3n2)s1	-11%	-1%	-10%	-3%	-12%	16µM*
CCCN(C(=O)C1CCN(S(=O)(=O)c2ccc(OC)c(OC)c2)CC1)C1CCS(=O)(=O)C1 (centres undefined)	3%	0%	1%	6%	-7%	14µM*
COC(=O)c1c(N)n(-c2ccc(NC(C)=O)cc2)c2nc3ccccc3nc12	-5%	-3%	0%	-3%	15%	?
Cc1cc[n+](C2CCCCC2)c2ccccc12	.	.	.	.	.	-3%
Cc1ccc(N2C(=O)C(CN3CCCCC3)C2c2ccccc2)cc1 (centres undefined)	9%	1%	-2%	7%	-267%	16µM*
COc1ccc(NC(=O)C2(c3ccc(NC(=O)c4ccc(OC)cc4)cc3)CCCC2)cc1	-4%	-1%	-3%	-7%	11%	28µM*
CCOC(=O)Nc1ccc(=O)n(Cc2c(Cl)cccc2Cl)c1	8%	2%	-8%	-3%	11%	28µM*
CCc1ccc(C(=O)N/N=C/c2cccc3ccccc23)nc1	4%	-1%	0%	32µM*	13%	-2%
CC(C)c1ccc(Nc2c(-c3ccccn3)nc3ccccn23)cc1	.	.	.	.	.	-4%
CCC(=O)Nc1ccc2c(c1)C(=O)N(C)C2=O	5%	-3%	-3%	-2%	21%	28µM*
CC(=O)Nc1ccc(NC(=O)C(C)OC(=O)c2cccc(S(=O)(=O)N3CCCCC3)c2)cc1 (centres undefined)	9%	2%	0%	-6%	16%	28µM*
COc1cc(C(=O)Nc2cc3c4c(c2)CC(=O)N4CCC3)cc(OC)c1OC	-7%	-1%	-1%	3%	5%	16µM*
Cc1ccc2ncnc(NCc3ccco3)c2c1	.	.	.	.	.	-5%
COc1ccccc1CC(=O)NC1CC(C)(C)NC(C)(C)C1	2%	-1%	-1%	?	-3%	28µM*
COc1ccccc1Nc1cc(C)nc(Nc2ccccc2OC)n1	-13%	-1%	0%	-1%	0%	-10%
CCn1c(=O)c2cc(C(=O)Nc3cccc(C(F)(F)F)c3)sc2c2ccccc21	.	.	.	.	.	-5%
O=c1nc2ccccc2c2n1CC(CN1CCN(c3ccc(F)cc3)CC1)N2 (centres undefined)	-35%	2%	?	-2%	30%	-4%
O=C(O)c1cc(O)c2c(c1)[C@@H]([C@H]1c3cc(C(=O)O)cc(O)c3C(=O)c3c(O[C@@H]4O[C@H](CO)[C@@H](O)[C@H](O)[C@H]4O)cccc31)c1cccc(O[C@@H]3O[C@H](CO)[C@@H](O)[C@H](O)[C@H]3O)c1C2=O	?	2µM*	-7%	-12%	34%	2%
CC(=O)OCC1OC(n2ccc3ccccc32)C(OC(C)=O)C(OC(C)=O)C1OC(C)=O (centres undefined)	7%	0%	-1%	-3%	4%	1%
Cc1cc2c(cc1C)N[C@]1(C[C@H]3CCCC(=O)N4CC[C@@H](C1)[C@@H]34)C(=NC1CCCCC1)N2	.	.	.	.	.	2%
CCOC(=O)N1CCN(C(=O)COc2ccc3c(c2)C(=O)CC(C)(C)O3)CC1	4%	-1%	-3%	-4%	-39%	4%
COC(=O)c1ccc(-c2nc(CN3CCC(C(=O)N4CCOCC4)CC3)c(C)o2)cc1	17%	1%	?	2%	2%	7.9µM*
CCCOc1cc(C)nc(-c2ccccc2O)n1	11%	4%	-1%	8%	13%	1%
COC(=O)Cc1ccc2sc(-c3ccccc3)nc2c1	-6%	-8%	-1%	?	5%	28µM*
Cn1c(=O)c2c(c3ccccc31)OC(=O)CC2c1cccc(Cl)c1 (centres undefined)	.	.	.	.	.	11µM*
SMILES	Eya2 phos inh	USP2a inh	Mm-Cpn inhibitor	p53 reactivation	a7 integrin act	ClpP mod
CN(CC(=O)O)c1ccc(/C=C/c2ccnc3ccccc23)cc1	.	.	.	.	.	-1%
CC(=O)OCC1OC(Sc2cccc3cccnc23)C(OC(C)=O)C(OC(C)=O)C1OC(C)=O (centres undefined)	8%	7%	-3%	-7%	-55%	16µM*
CCOC(=O)C1CCN(Cc2c(O)ccc3ccccc23)CC1	0%	-2%	0%	18%	-11%[7.66 µM]	28µM*
CCCCOc1ccc(CNC(=O)c2cnc3sc(N4CCCC4)nn3c2=O)cc1	.	.	.	.	.	-13%
CCOc1ccccc1-n1nnnc1SCC(=O)NC(=O)NCc1ccco1	12%	3%	0%	4%	-10%	2%
O=C(CSc1nnc(SCc2cccc3ccccc23)s1)c1ccc2c(c1)OCO2	-1%	2%	45µM*	4%	22%	-4%
COc1ccccc1NC(=O)c1nc(SCc2ccccc2F)ncc1Cl	.	.	.	.	.	-4%
N#Cc1nc(-c2ccc(F)cc2)oc1NCc1cccc2c1OCO2	-5%	-8%	-1%	8%	3%	4%
COc1ccccc1OCC(=O)Nc1oc(-c2ccccc2)c(-c2ccccc2)c1C#N	6%	-5%	0%	-4%	-44%	?
CCC(=O)NCCc1cc2cc(C)c(C)cc2[nH]c1=O	8%	1%	1%	-3%	22%	16µM*
N#Cc1c(C#N)c(-c2ccccc2)n(-c2ccccc2)c1N	-6%	0%	2%	-24%	0%	28µM*
Cc1ccccc1C(=O)OCC(=O)NCc1ccco1	-3%	3%	-3%	10%	-7%	-1%
CN(CCCN(Cc1ccc(Cl)cc1)c1ccc(Br)cn1)C(=S)NCCCc1cnc[nH]1	.	.	.	.	.	-5%
c1ccc(CN2CCCC3(CCCN(Cc4nc(CC5CC5)no4)C3)C2)cc1 (centres undefined)	4%	1%	-1%	0%	8.9µM*	-4%
COc1ccc(Cn2c(SCc3ccc(C(=O)NCCc4ccccc4)cc3)nc3cccnc32)cc1	.	.	.	.	.	63%
COc1ccc(/C=C/C(=O)c2c(O)c(OC)c3occc3c2OC)cc1OC	.	.	.	.	.	-1%
COc1ccc(NC(=O)CC2C(=O)N(C)C(=S)N2CCc2ccc(F)cc2)cc1 (centres undefined)	4%	-1%	0%	-3%	-24%	-2%
O=[N+]([O-])c1ccc2c(c1)C=CC2	.	.	.	.	.	0%
CCCOC(=O)C1=C(C)NC2=C(C(=O)CCC2)C1c1cccc(OC)c1OC (centres undefined)	3%	0%	0%	-2%	9%	25µM*

Bioassay records (PubChem)
